This is part of a sample that, as a whole, favours compounds with a hit. Of some 83,000 tested, about 20% had one in any assay.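 Percent growth is the endpoint: 0 to 100 indicates growth inhibition (40 means 60% inhibition), 0 means no net growth, and negative values indicate cell death.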 Values without a mark were called inactive. Active and inactive are the calls of the source. How the source made its calls: active means growth percent below 10; inactive means the rest.

What all share (assay): NCI-60 one-dose screen, 48 h (100 = growth as untreated, 0 = no growth, -100 = all killed)
Common to all, as to conditions: 10 µM unless noted

In assay [1] the test system is HCT-15 colon.
Assay [2] has as its system HT29 colon.
Assay [3] relates to SNB-75 CNS.
Assay [4] deals with SNB-19 CNS.
Assay [5] relates to U251 CNS.
Assay [6] deals with SK-MEL-5 melanoma.
In assay [7] the test system is UACC-62 melanoma.
The subject of assay [8] is LOX IMVI melanoma.
Assay [9] relates to SK-MEL-28 melanoma.
Assay [10] relates to PC-3 prostate.

For `CC(C)NS(=O)(=O)c1cccc(-c2ccc3c4c(n(CCCN(C)C)c(=O)c3c2)-c2ccccc2C4=O)c1`, the growth in assay [1] was 67.9%; in assay [2], -16.2% (active); in assay [3], 88.9%; in assay [4] it was 110%; in [5] it was 56%; in assay [6], 94.1%. Moreover, the growth in assay [7] was 106%; in assay [8] it was 100%; in assay [9] it was 99.5%.
Consider `COC(=O)c1ccc2c(c1)NC(=O)[C@@H]1CCCN21`, for which the growth in assay [1] is 96.6%; in [2] it was 98.5%; in [3] it was 83.1%; in assay [4] it was 94.2%; in assay [5], 102%; in assay [6], 96.8%. Moreover, the growth in assay [7] is 94.6%; in [8], 88.5%; in [9], 106%.
As for `CC(C)(C)c1ccc(O)c(Cc2cc(C(C)(C)C)ccc2O)c1`, the growth was 101% in [1]; 98.7% in assay [2]; 89.2% in assay [3]; 101% in assay [4]; 90.2% in [5]; 99% in [6]. In addition, the results for the growth in assay [7], in assay [8] and in [9] were 87.8%, 99.1% and 104%, respectively.
Turning to `N#Cc1c(NC(=O)c2cccs2)[n+]([O-])c2cc(C(F)(F)F)ccc2[n+]1[O-]`, the growth in assay [1] is 117%; in assay [2], 107%; in assay [3], 92.6%; in [5], 104%; in assay [10], 65.1%; in [6] it was 58%. In addition, the growth in [7] was 96.8%; in [8], 94.7%; in assay [9] it was 120%.
Consider `Cc1nc2sc(C(=O)Nc3ccccc3)c(N)c2cc1C(C)O` (stereo not given), for which the growth in assay [1] was 27.8%; in assay [2], 1.95% (active); in [3], 30.9%; in assay [4], 24.3%; in [5], 21.7%; in assay [6], 26.5%. Moreover, the growth in assay [7] is 29.5%; in assay [8], 47.5%; in assay [9] it was 55.8%.
In the case of `C=C1C(=O)O[C@H]2[C@H]1CC/C(COC(=O)n1ccnc1)=C\CC[C@@]1(C)O[C@@H]21`, the growth in assay [1] was 83.5%; in assay [2], 100%; in [3], 92.8%; in assay [4], 99%; in [5], 99.1%; in [6], 98.5%. Moreover, the growth in assay [7] was 91.6%; in assay [8], 90.4%; in [9] it was 102%.
For `CC(=O)c1ccc(NC(=O)CSc2nnc(-c3cc(-c4ccc(C)cc4)nc4ccccc34)o2)cc1`, the growth in [1] was 56.7%; in assay [2] it was 68.2%; in [3], 62.1%; in assay [4] it was 43.2%; in assay [5], -59.8% (active); in [6] it was 68.7%. Further, the results for the growth in assay [7], in assay [8] and in [9] were 90.7%, 31.9% and 99.3%, respectively.
For `Nc1c(C(=O)Nc2ccccc2)sc2nc3c(cc12)CN(C(=O)OCc1ccccc1)CC3`, the growth is 37.3% in assay [1]; 15.7% in assay [2]; 49.6% in [3]; 56.1% in assay [4]; 37.8% in assay [5]; 36% in assay [6]. The growth is 43% in assay [7], 40.8% in assay [8] and 62.3% in assay [9].
Consider `COc1ccc([C@H]2[C@@H](F)C(=O)N2c2cc(OC)c(OC)c(OC)c2)cc1F`, for which the growth in [1] is 13.6%; in assay [2], 3.73% (active); in [3], 50.9%; in assay [4], 34.1%; in [5], 11.9%; in assay [6] it was -31.5% (active). Besides, the growth in [7] was 53.4%; in assay [8], 24%; in assay [9] it was 57.7%.
For the molecule `O=C(CN1N=C(c2ccc(F)cc2)CCC1=O)Nc1nccs1`, the growth in [1] is 99.3%; in assay [2] it was 87%; in assay [3], 92.2%; in [4], 91.4%; in assay [5], 101%; in [6], 98.4%. In addition, the growth in assay [7] is 92.5%; in [8], 98.9%; in assay [9] it was 109%.
With `COc1cc(C(=O)Nc2cc(O)c(C/C=C(\C)CCC=C(C)C)c(O)c2)cc2c1O[C@]1(C)CC[C@@H](O)C(C)(C)[C@H]1C2`, the growth in assay [1] is 1.55% (active); in assay [2] it was -25.5% (active); in assay [3] it was 20.2%; in [4], 32.2%; in [5] it was 6.63% (active); in assay [6], -39.6% (active). In addition, the growth in assay [7] was 0.641% (active); in assay [8], -33.8% (active); in assay [9] it was 25.8%.
With `O=C(Nc1cc(=O)[nH]c(=O)[nH]1)C(Cl)Cl`, the growth in assay [1] is 103%; in [2], 102%; in assay [3] it was 96.9%; in [4], 99%; in [5], 99.5%; in assay [6] it was 102%. The growth is 88.9% in [7], 100% in assay [8] and 111% in assay [9].
As to `NS(=O)(=O)c1ccc(-n2ncc(NC(=O)Nc3ccc(S(=O)(=O)Nc4nccs4)cc3)c2-c2ccccc2)cc1`, the growth is 104% in [1]; 99.9% in assay [2]; 65.7% in assay [3]; 103% in assay [4]; 102% in [5]; 105% in assay [6]. Further, the values for the growth in assay [7], in assay [8] and in [9] were 98.4%, 101% and 102%, respectively.
Regarding `CC(=O)[C@@H]1CC[C@]2(C(=O)O)CC[C@]3(C)[C@H](CC[C@@H]4[C@@]5(C)Cc6c([nH]c7ccccc67)C(C)(C)[C@@H]5CC[C@]43C)[C@@H]12`, the growth was 44.3% in assay [1]; 68.6% in [2]; 94.7% in [3]; 70.2% in assay [4]; 45% in assay [5]; 71.8% in [6]. Further, the growth was 50.1% in assay [8] and 78.5% in assay [9].
Turning to `CN1CCN(C(=O)[C@@]2(C)CC[C@]3(C)CC[C@]4(C)C(=CC[C@@H]5[C@@]6(C)CC[C@H](OC(=O)c7cccnc7)C(C)(C)[C@@H]6CC[C@]54C)[C@@H]3C2)CC1`, the growth was -46.9% (active) in assay [1]; 8.46% (active) in [2]; 90.4% in [3]; 19.8% in [4]; -69.8% (active) in assay [5]; 64.4% in [6]. The growth in assay [7] was 82.1%; in assay [8] it was -26.4% (active); in assay [9] it was 76.7%.
Consider `COc1ccc(C2C(c3ccccc3)C(=O)N2c2cc(OC)c(OC)c(OC)c2)cc1I` (stereo not given), for which the growth in assay [1] was 13.1%; in assay [2], 1.74% (active); in [3], 57.5%; in [4] it was 33.4%; in assay [5] it was 15.4%; in assay [6], -41% (active). Moreover, the growth in assay [7] is 28.1%; in assay [8], 24.3%; in [9], 60.3%.
For the molecule `C=C1C(=O)O[C@H]2[C@H]1CC/C(COC(=O)CCCCCCC(=O)OC/C1=C/CC[C@@]3(C)O[C@H]3[C@H]3OC(=O)C(=C)[C@@H]3CC1)=C\CC[C@@]1(C)O[C@@H]21`, the growth in assay [1] was 0.887% (active); in assay [2], 3.75% (active); in assay [3], 63.1%; in assay [4], 65.9%; in [5], 44.1%; in assay [6], 36.5%. Moreover, the growth in assay [7] was 42.3%; in assay [8], -10.8% (active); in [9], 48.8%.
`O=C(Nc1nccs1)c1noc2ccccc12`: the growth is 92.8% in assay [1]; 99.5% in [2]; 87.9% in assay [3]; 93.5% in assay [4]; 98.5% in assay [5]; 91.5% in [6]. For the same molecule, the growth in assay [8] is 95.8%; in assay [9], 103%.
On to `O=C1CC(c2ccc(O)c(O)c2)Oc2cc(O)c([C@@H]3O[C@H](CO)[C@@H](O)[C@H](O)[C@H]3O)c(O)c21` (stereo not given in full), for which the growth in assay [1] was 102%; in [2], 103%; in [3], 102%; in [4] it was 102%; in assay [5], 98.1%; in assay [6] it was 103%. Also, the growth is 105% in assay [7], 104% in assay [8] and 107% in [9].
As to `O=c1[nH]nc(-c2ccccc2)c2sc(NC(=S)Nc3ccc(Cl)cc3)nc12`, the growth is 89.9% in assay [1]; 74.8% in assay [2]; 84.1% in assay [3]; 102% in assay [4]; 92.1% in assay [5]; 101% in [6]. The growth in assay [8] is 92.4%; in [9] it was 110%.
Consider `O=S(=O)(Nc1nccs1)c1ccc(Nc2nc(-c3ccncc3)cs2)cc1`, for which the growth in assay [1] is 103%; in assay [2] it was 120%; in [3] it was 84.7%; in assay [4], 101%; in [5], 95.2%; in assay [6], 107%. Moreover, the growth in [7] was 94.7%; in [8], 95.8%; in assay [9], 109%.
Consider `CC(C)(C)c1nn(-c2ccccc2)c2c1COCN2Cc1ccc(Cl)cc1`, for which the growth was 96% in assay [1]; 65.7% in assay [2]; 95.1% in assay [3]; 92.4% in assay [4]; 90.3% in assay [5]; 82.2% in assay [6]. Further, the growth in [7] was 72.8%; in assay [8] it was 85%; in [9], 100%.

Source of the values: PubChem BioAssay (NCI).
